Laboratory results as given in PubChem BioAssay (NCI).
This is part of a sample that, as a whole, favours compounds with a hit. Of some 83,000 tested, about 20% had one in any assay.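 Values shown are percent growth following 48 h exposure of cells in 96-well plates to a single concentration of compound; below 10 was considered active.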 Unmarked numbers belong to inactive results.

Test system: MOLT-4 leukemia
Experiment: NCI-60 one-dose screen, 48 h (100 = growth as untreated, 0 = no growth, -100 = all killed)
Details: 10 µM unless noted

`CCCc1cc(=O)n2c(C(=O)Nc3ccccc3OC)c(C(=O)Nc3ccc(F)cc3)sc2n1` was tested, and the growth was 65.8% [30 µM].

Point of comparison: `COc1ccc2nccc(/C=C/c3ccnc4ccc(OC)cc34)c2c1`, growth 33.1%. Against it:
- C=Cc1nn2c(CCC(=O)c3nc4ccccc4[nH]3)nnc2s1 — higher, 102%
- CCOC(=O)C(C(C)=O)c1nc2sc3cc(Cl)ccc3n2c(=N)c1C#N (stereo not given) — higher, 44.9%
- COc1ccc(-c2c(-c3cc(OC)c(OC)c(OC)c3)noc2N)cc1 — lower, 13%
- COc1ccc(-c2cc(C(=O)Nc3nc4cc(C)c(C)cc4s3)nc3cc(-c4ccccc4)nn23)cc1OC — higher, 98.7%
- COc1ccc(-c2cc(Cc3cccs3)c(=O)n(Cn3ccc4ccccc43)n2)cc1 — higher, 97.5%
- COc1ccc(-c2cc(Cc3cccs3)c(=O)n(Cn3cncn3)n2)cc1 — higher, 93%
- Cn1c(=O)c2c(nc(Br)n2CCC(=O)Nc2ccc(F)cc2)n(C)c1=O — higher, 95.9%
- COc1ccc(/C=C/C(=O)Nc2cccnc2Nc2ccc(F)cc2)cc1 — higher, 80.1%
- O=C1NCC(Nc2ccc(Br)cc2Cl)C(=O)N1 (stereo not given) — higher, 109%
- CC/C=C\C=C/C(=O)N/C=C/CC1Cc2cccc(O)c2C(=O)O1 (stereo not given) — higher, 47.5%
- Cc1cc(C)c2c(c1)N1OC(C2)C[C@H]1/C=C/c1ccccc1 (stereo not given in full) — higher, 77.7%
- Cc1cc(=O)n2n1-c1ccc(Cl)cc1NC(=O)C2 — higher, 108%
- CC[C@H](C)C(=O)O[C@H]1C[C@@H](C)C=C2C=C[C@H](C)[C@H](CC[C@@H]3C[C@@H](O)CC(=O)O3)[C@H]21 — higher, 90.8%
